TDP1 cell CPT: growth inhibition of DT40 Tdp1-/-;hTDP1 cells with camptothecin (screen for TDP1 inhibitors); chicken DT40 Tdp1-/-;hTDP1 cells + 20 nM CPT, ATP luminescence, 48 h; Potency, µM (highest dose often 46.2 µM), for the others: at the top dose activity change, negative = growth inhibition, hits mostly inhibitors; actives 12% (n = 420,000); AID 686979; further: potency means the concentration at half of the fitted maximal effect; nearly all actives have a fitted effect of over 55% in size
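Chicken DT40 Tdp1-/- cells stably complemented with human TDP1 were seeded at 400 cells/well in medium containing 20 nM camptothecin, exposed to pin-transferred compounds, and grown at 37 °C for at least 48 hr. Viability was read as ATP luminescence.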
ALOX12 inh: inhibitors of human 12S-lipoxygenase ALOX12; purified 12hLO, xylenol orange hydroperoxide absorbance; Potency, µM (top dose mostly 108 µM), inactives show at the highest dose activity change, negative = inhibition, usual class: inhibitors; actives 1.1% (n = 580,000); further: potency means the concentration at half of the fitted maximal effect
Target sequence (P18054 whole entry, looked up): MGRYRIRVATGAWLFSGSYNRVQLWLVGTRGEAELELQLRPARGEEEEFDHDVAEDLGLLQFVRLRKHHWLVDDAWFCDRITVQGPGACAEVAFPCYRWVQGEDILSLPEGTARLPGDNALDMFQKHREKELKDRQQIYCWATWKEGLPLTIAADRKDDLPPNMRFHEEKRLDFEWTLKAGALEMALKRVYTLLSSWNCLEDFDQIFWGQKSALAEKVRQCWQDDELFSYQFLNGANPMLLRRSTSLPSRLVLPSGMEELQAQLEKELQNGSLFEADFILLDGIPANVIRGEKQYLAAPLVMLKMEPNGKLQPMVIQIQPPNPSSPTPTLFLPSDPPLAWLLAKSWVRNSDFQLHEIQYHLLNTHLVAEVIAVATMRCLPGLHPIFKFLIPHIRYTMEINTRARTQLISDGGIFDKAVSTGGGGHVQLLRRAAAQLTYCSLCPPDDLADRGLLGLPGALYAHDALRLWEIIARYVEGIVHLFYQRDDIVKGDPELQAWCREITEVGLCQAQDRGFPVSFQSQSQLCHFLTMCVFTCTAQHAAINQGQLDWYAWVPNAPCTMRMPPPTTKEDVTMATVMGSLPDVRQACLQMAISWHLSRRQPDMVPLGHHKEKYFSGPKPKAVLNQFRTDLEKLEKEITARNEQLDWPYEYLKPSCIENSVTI
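Purified human 12hLO at 150 nM in 25 mM Hepes, 0.01% Triton X-100, pH 7.0, preincubated 15 min at room temperature with compound. Reaction started with 40 uM arachidonic acid, 30 min at room temperature. Hydroperoxide measured by Fe-xylenol orange, 573/405 nm absorbance ratio.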
IL1B secr inh: inhibitors of inflammasome signaling (IL-1 beta secretion). THP-1 LPS/ATP IL-1B secretion, AlphaLISA, 16 h; stronger effect = lower value. activity change, % at 57.5 µM. actives 4.7% (n = 360,000); in the data active means activity change below about -50%; inconclusive means mostly about -30% to -49%
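Secreted IL-1B measured by AlphaLISA bead assay after 16 h compound exposure of THP-1 cells; compounds (final up to 57.5 uM) added 1 h before LPS (250 ng/mL) and ATP (1.25 mM) stimulation; lower signal means less secretion.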
HT1080 IDH1KD tx: kills HT-1080 cells with IDH1 knockdown; AID 686971; Potency, µM (doses to about 46.1 µM), for the others: at the highest dose activity, negative = toxicity, most hits filed as cytotoxic; actives 2% (n = 360,000); HT-1080 IDH1 knockdown viability, ATP luminescence, 48 h;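 further: potency means the concentration at half of the fitted maximal effect; 0% = DMSO wells and -100% = cell-free medium wells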
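Using the IDH1-knockdown HT-1080 line run in the same batch and compound series as the NT line, viability after 48 h at 37 °C was determined by CellTiter-Glo luminescence and expressed as % activity.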
TDP1 cell noCPT: qHTS for Inhibitors of human tyrosyl-DNA phosphodiesterase 1 (TDP1): qHTS in cells in absence of CPT; DT40 Tdp1-/- hTDP1 cells, no CPT, ATP luminescence, 48 h; Potency, µM (top dose mostly 46.2 µM), for inactives: at the top dose activity change, negative = growth inhibition, usual class: inhibitors; actives 15% (n = 420,000); further: potency means the concentration at half of the fitted maximal effect; nearly all actives have a fitted effect of over 55% in size
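Chicken DT40 Tdp1-/- cells complemented with human TDP1, screened without camptothecin (DMSO vehicle only), 400 cells/well. Compounds pin-transferred, cells incubated at 37 °C for at least 48 hr. Growth read as ATP-dependent luminescence (CellTiter-Glo, 30 min at RT).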
HT1080NT lethal: kills 2HG-producing HT-1080-NT fibrosarcoma cells. HT-1080-NT fibrosarcoma viability, CellTiter-Glo ATP luminescence, 48 h. Potency, µM (series often up to 46.1 µM), without a hit: top-dose activity, negative = less viability, usual class: cytotoxic. actives 1.6% (n = 360,000);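 further: NT is the 2HG producing partner of a matched IDH1 knockdown line; potency means the concentration at half of the fitted maximal effect; 0% = DMSO-treated cells and -100% = media-only wells without cells; nearly all actives have a fitted effect of over 55% in size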
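HT-1080-NT fibrosarcoma cells (2HG-overproducing), 750 cells/well in RPMI with 5% FBS, dosed after 2 h and incubated 48 h at 37C. CellTiter-Glo luminescence normalized to DMSO and no-cell wells; concentration-response curves fitted and classed.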
* hit, by the source's call; ? = inconclusive; · = no result given; [ ] = dose if it differs, or a comment. The full list was thinned out, with hits kept by preference. Unless noted, the call rests on the fitted dose curve; in most records, active means well fitted curve in the direction sought with a large enough effect; inconclusive means small, poorly fitted or top-dose-only effect, or another doubt; inactive means no such curve, though single readings can be large; an effect the other way counts as inactive or inconclusive. Unless noted, on the % scale 0 is the no-effect control and ±100 the full control effect.

SMILES	TDP1 cell CPT	ALOX12 inh	IL1B secr inh	HT1080 IDH1KD tx	TDP1 cell noCPT	HT1080NT lethal
Cc1ccc(Cl)cc1N1CCN(C(=O)C2CCN(Cc3nc(-c4ccc(Cl)cc4)oc3C)CC2)CC1	?	?	·	·	14.6µM*	·
COc1ccc(Nc2nc(N)nc(CSc3nc4ccccc4s3)n2)cc1	14.6µM*	-17.0%	·	·	16.4µM*	·
CCOC(=O)[C@]12Cc3cc(C)ccc3[C@H]1N(C)C(=O)c1cc(OC)ccc12	20.6µM*	0.0%	-116.2*	16.4µM*	23.1µM*	?
Oc1ccc2c3c1O[C@H]1c4[nH]c5ccccc5c4C[C@@]4(O)C(C2)N(CC2CC2)CCC314 (some centres not stated)	?	1.4%	·	·	?	·
CCCC(C)NC(=O)COC(=O)c1c(C)n(C2CC2)c2ccc(OC)cc12 (configuration not stated)	·	7.4%	·	·	·	·
CCOC(=O)c1oc2ccc(S(=O)(=O)n3nc(-c4ccc(Br)cc4)cc3N)cc2c1C	20.6µM*	2.2%	·	·	11.6µM*	·
Cc1cc(C(=O)Nc2sc3c(c2C#N)CCC3)no1	?	?	0.0	?	?	10µM*
CC12CCC(O)CC1CCC1[C@@H]2CC(O)C2(C)C(C3=CC(=O)OC3)CCC12O (some centres not stated)	·	-6.3%	·	·	·	·
CN1c2ccc([N+](=O)[O-])cc2CC2(C(=O)NC(=O)N(c3ccccc3)C2=O)C1c1ccccc1 (configuration not stated)	13µM*	-28.8%	19.2	-10.3%	18.4µM*	-8.2%
COCC(=O)NC[C@H]1C[C@@H]2CCN1C[C@@H]2CN1CCC(C)CC1	·	44.8%[176 µM]	·	·	·	·
COc1ccc(S(=O)(=O)Nc2ccccc2OC)cc1N=Nc1c(O)[nH]c(=S)[nH]c1=O	?	-30.8%	0.1	11.6µM*	?	14.6µM*
CCNCCc1ccccc1	·	-0.1%	·	·	·	·
CCN(CC)C(=O)c1ccc(NC(=O)COC(=O)c2ccc3nc(C)c(C)nc3c2)cc1	·	-36.3%	·	·	·	·
O=C(Nc1ccccc1)[C@H]1CN2CCC1C[C@@H]2Cn1cc(-c2ccccc2)nn1 (some centres not stated)	·	-1.2%[176 µM]	·	·	·	·
CCCCCCOc1ccc(CN2CCN(C)CC2)cc1	17.8µM*	-22.1%	?	?	17.8µM*	?
O=C(Nc1ccc2nc(-c3cccs3)c(-c3cccs3)nc2c1)NC1CC1	?	?	?	?	17.8µM*	?
CN1C2CCC1CC(OC(c1ccc(F)cc1)c1ccc(F)cc1)C2 (configuration not stated)	6.51µM*	-24.8%	·	·	7.31µM*	·
O=C(COc1ccccc1Cl)N1CCCC(N2CCN(c3ccc(F)cc3)CC2)C1 (configuration not stated)	?	0.1%	?	-19.0%	?	-1.8%
CCOP(=O)(OCC)/C(=N/OC(=O)c1ccccc1C)C(N)=O	?	-11.0%	-103.5*	?	13µM*	-16.5%
Cc1cc(C=C2C(=O)NC(=S)NC2=O)c(C)n1-c1ccc2c(c1)OCO2	?	?	-101.5*	?	?	-20.9%
CCCCOCCCn1c(N)c(C(=O)OC(C)COC)c2nc3ccccc3nc21 (configuration not stated)	?	44.4%	?	-21.5%	?	-25.4%
CCCN1CCNc2cc(Nc3ccccc3)ncc2C1	·	79.0%[176 µM]	·	·	·	·
COCC(=O)N1CCCC(C(=O)N2CCC(C#N)(c3ccccc3)CC2)C1 (configuration not stated)	·	10.8%	·	·	·	·
O=c1[nH]c(=S)[nH]c(O)c1N=Nc1ccc2c(c1)OCCO2	14.6µM*	-16.3%	-14.2	-14.2%	25.9µM*	-11.9%

Compound activity from PubChem.
